Source: the supplement of paper PMC12632987
Over roughly 2,300 sequences, “median log2 fold change of GCK-ALFA target abundance (FLAG IP / Myc IP barcode read proportion)” has its median near 0.095; the lowest 2% begin near -0.47. For the sample, the lowest values were picked, then their nearest neighbours and some sequences at random.

B1: LC3A_23_616 (protein)
chain: MYKVEIIVDIIVPKEEAEKVEKDLLETINKVLEKNKSKIKEYKIEVEKEELEDGTVLLTIKVTIIYDGNKEEAEELANELVSAIDKTAPDAVISAEVSKI
B2: LC3A_141_376 (protein)
chain: KEVEFELEAKGETPEEVVEKMDELEEKVLKAYEELGGGKVKVKVTLTLTNRETGEVKVVEEEFVGDKETIEMLLDGFLIEAASAVMRAPTDVKLKVVLEK
B3: LC3A_28_1118 (protein)
chain: SLAEKVIKAFEKQVEAAIASGEETLIEVEVSPELSQEEVEKLAKKMAEYAKKAAEKLKVSVLVSVEKGVSQEKIDIIADEAEKVEEEYPNVNVIIALEEE
B4: LC3A_3_1420 (protein)
chain: MEEELERALEELREAGWSEETLEALREVVEALLERGAEEEARRVLELVLENKDISSEDLLEVLREVLELLKTPGVSPEEAVERLEELLRIARNEQEIEEL
B5: LC3A_free_0_2100 (protein)
chain: MVTKVEVLGIIPDKSAKEAAEAIKEKLEEYGKKLSEEKGWKVTVELTEVDGSYVITVTIEGEGMSIEEGLEIADEIADLIEELAKEHGVEVTIYESVYEE
B6: LC3A_147_496 (protein)
chain: ATVEVDVLVKDKEAAEKVVEEFKKLVEKLKKQGIEVELEVEIEQISPDTWYVKITIKIKAKTEEEEKKVANEVVDEIEKIEEKYKDKILASLISVEIEEK
B7: LC3A_147_465 (protein)
chain: KKYEVVLDVLVKDLTPELLKDFEELAEEIKEKFPDAEVELKVETDPEDPSLTLVTLTVTVDTEEDAEKILDFLDEKEEELEKKYSDQILASMISKQEVEP
B8: LC3A_147_464 (protein)
chain: MKYRVELDVLVKNLTPELLADFEELAEEIKKKFPDAEVELKVETDPEDPSLSLVTLTVTVDTEEDAKKIEDFLDKKLEELEKKYKDQILASMISREKVEP
B9: LC3A_23_598 (protein)
chain: MYKVELIVSLIGEEEEIKKKAEKLKKEIEKILEKYKDKIISYKINVSFEKLEDGKTYLEIEVEIIIEDDEEVAEEIAEELTDAADKILPDGVISVEVEKL
B10: LC3A_141_368 (protein)
chain: TTLTITTDIGRASLDEIVAKMDELEEAALAAHRELGGGRVRVTVTITVKNLKTGETTTITEEFEADEEELELIMEGVLIEVASYALTEDAEVTVTVTLEG
B11: LC3A_3_1723 (protein)
chain: MEKIKAEALAVLKAQGASPETIKAAEELLKALEEKGFLEAAKTLLEELKKLKGVSSEDLLAALKDLLYKVTNEDLSEEEVIEEIKREFSVLKSAKEIEEL
B12: LC3A_141_386 (protein)
chain: MKKEFEFTATEEEAQEVFDFFDEVEKELLEMIEESGGKPVKVKVTIKATNDETGEVVEKEEEFTVTKENVSEVMEGLAIEVLSLLDKVKGTVEVKIEAEV
B13: LC3A_28_1018 (protein)
chain: SELEEQIEEIEKEVEEAIEKGEDVVVTLEIKGSMSEEEVREAMERVKEIVLEGAEKGKVDLVIDVDKDVSQEKLDIVLEAADEIEEKAPNVNVIIALEER
B14: LC3A_147_510 (protein)
chain: YLVEIDVDLLVKNAVEEVKKRFKEIVEKLKKKGYKVELEIKEEKIDENTYYVEVTIKIYAETKEEAEKAANETLSLLDEMLEELKDEILGSLISVDIEET
B15: LC3A_59_2020 (protein)
chain: SEEIEEYREKMRANIDDIDAFTATVREALEKFKDDPEKVKEILKAAMDVVVEELGADKEEAEKVLEEMLKILEEEKDKEKAIEKIVDLIRDLLLLTPIEE
B16: LC3A_free_8_2464 (protein)
chain: ASQKLVDTIVAKLDELEKALVKKAKEEGKSRLDILELELEVGSAIAELISNVDASPEEILKTLKEDLKDIIKVAKEIGEEVAKLAKEKSKEILAEAEALI
B17: LC3A_17_552 (protein)
chain: REELRERLRRLLEELRALVERLEPYDPEAARRLRERLERAEELLEAGRLREAAETLAEAAREAARRAEELEPKYGNEMSVLAMEFNGLELEAIGLLLELD
B18: LC3A_132_298 (protein)
chain: DEEKAKEILEKVKEKVEEAKENIDNEEKVEELLEEIEELIKEAEEKLSPELLAKVMEEVAELLDELSQKFLEAGKEHLAMLADGLAIEAESLALRAEKEI
B19: LC3A_3_1773 (protein)
chain: MEELLARFEEKLRAAGFSEEVIKEALAAIKTFLEKGREEVAETFLELMLEAKDLSEEKLLVMARMAKELAEESKVSEEELIKELKRLFESIAGIEELDEE

The binders below were run against MAP1LC3A, Q9H492 (assay: median log2 fold change of GCK-ALFA target abundance (FLAG IP / Myc IP barcode read proportion) (log2 ratio); each designed protein is fused to an ALFA-tag nanobody in HEK293 cells to bring the named protein to FLAG-tagged glucokinase (GCK); Myc marks an untargeted standard; higher = target protein stabilised (more abundant)). Settings: target protein: 3xFLAG-MCP-GCK-ALFA reporter; HEK293 landing pad (RPLP).
How it was run: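 The readout is target abundance, the per-binder median log2 ratio of FLAG to Myc barcode read proportions. It came from HEK293 landing-pad cells carrying a recombined ALFA-nanobody-fused binder library, induced with 2 μg mL^−1 doxycycline and transfected with a plasmid for a FLAG-tagged target and a Myc-tagged standard. After 48 h, lysates were immunoprecipitated with anti-FLAG and anti-Myc, and circular RNA barcodes were reverse transcribed, amplified and sequenced. Each barcode needed a proportion of at least 10^−7 in both replicates and each binder at least 3 barcodes per replicate, a pseudocount of 10^−6 was added, and the replicates were pooled.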

| Binder | median log2 fold change |
| --- | --- |
| B1 | -0.672 |
| B2 | -0.00697 |
| B3 | -0.00261 |
| B4 | 0.3 |
| B5 | -0.121 |
| B6 | -0.154 |
| B7 | -0.192 |
| B8 | -0.487 |
| B9 | -0.0746 |
| B10 | -0.781 |
| B11 | 0.206 |
| B12 | 0.221 |
| B13 | -0.171 |
| B14 | -0.119 |
| B15 | -0.571 |
| B16 | -0.304 |
| B17 | 0.248 |
| B18 | -0.0134 |
| B19 | 0.23 |
